Sfp PPTase inh – Sfp phosphopantetheinyl transferase inhibition; Potency, µM, most hits filed as inhibitors; 310,000 tested, 3.5% active; Biochemical Sfp PPTase activity, qHTS;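 further: the enzyme is Sfp with the accession as filed and its product quenches rhodamine fluorescence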
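With Hepes-Na pH 7.6 buffer containing 10 mM MgCl2, Sfp (15 nM) modified BHQ-2-YbbR (12.5 uM) using rhodamine-CoA (5 uM). Two reads 30 minutes apart at 525/598 nm yielded each well's rate.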
HP1b binding inh – HP1-beta chromodomain-methylated histone interaction inhibition; P83916; AlphaScreen HP1-beta / biotin-H3K9me3 peptide binding; Potency, µM (series often up to 114 µM), usual class: inhibitors; 390,000 tested, 0.56% active; AID 540317; further: nearly all actives have a fitted effect of over 70% in size
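AlphaScreen: HP1-beta (50 nM) preformed 30 min with biotin-H3(1-18)K9me3 peptide (50 nM) in PBS pH 7.4, 0.01% Tween-20. Compound added for 30 min at RT, then streptavidin donor/nickel chelate acceptor beads (10 ug/mL) for 30 min.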
BAZ2B inh – BAZ2B (human) inhibition; Q9UIF8; AlphaScreen BAZ2B-H3K14Ac peptide displacement; Potency, µM (titrated, usually from 114 µM), usual class: inhibitors; 360,000 tested, 4.4% active; further: nearly all actives have a fitted effect of over 60% in size
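AlphaScreen luminescence quantifies BAZ2B engagement of H3K14Ac peptide; the protein and biotinylated peptide are both at 50 nM final, buffer PBS pH 7.4 with 0.01% Tween-20, all steps at room temperature.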
G9a block – G9a (human) methyltransferase inhibition; G9a H3K9 monomethylation, AlphaScreen, 2 h; Potency, µM (top dose mostly 102 µM), usual class: inhibitors; 350,000 tested, 8.8% active; AID 504332; further: nearly all actives have a fitted effect of over 75% in size
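Enzyme 20 nM + cpd, 15 min RT; add b-H3K9 pep 500 nM / SAM 20 uM; 2 h RT; anti-H3K9me1 Ab 0.5 ug/mL + SA donor / anti-rabbit acceptor beads 20 ug/mL each, 10 min; AlphaScreen read.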
JMJD2A Tudor – JMJD2A Tudor domain (human) inhibition. O75164. 390,000 tested, 4.4% active. AlphaScreen JMJD2A-Tudor / H3K4me3 peptide binding. AID 504339. Potency, µM (top dose mostly 114 µM), hits mostly inhibitors; further: nearly all actives have a fitted effect of over 50% in size
Large screens that a line does not name were inactive. In the library only some 12% were active in any assay of this set; here they are far more common. The call rests on the fitted dose curve; in most records, active means well fitted curve in the direction sought with a large enough effect; inconclusive means small, poorly fitted or top-dose-only effect, or another doubt; inactive means no such curve, though single readings can be large; an effect the other way counts as inactive or inconclusive.

Cc1cccc(C(=S)N2CCOCC2)n1	none (no result: Sfp PPTase inh)
COc1cccc(CC(=O)OCC(=O)NC2CCCCCC2)c1	none
CCc1ccccc1NC(=O)CN(C)C(=O)COC(=O)c1cccnc1Cl	none (no result: Sfp PPTase inh, BAZ2B inh, G9a block)
O=[N+]([O-])c1cc(Cl)ccc1Nc1ccccc1	HP1b binding inh 18µM, BAZ2B inh 5µM, G9a block 11µM, JMJD2A Tudor 28µM
O=C(CN1CCCCCC1)Nc1cccc(Br)c1	none
COc1ccc(/C=C2/NC(=O)N(CC(=O)Nc3cccc(C)c3)C2=O)cc1O	none
N#Cc1cc2nc(O)c(O)nc2cc1[N+](=O)[O-]	JMJD2A Tudor 79µM
O=C(O)CCCCC1CCSS1 (centres undefined)	BAZ2B inh 1µM, G9a block 1.78µM
COc1cccc(Cn2c(=O)c(-c3cc(F)cc(F)c3)nc3cncnc32)c1	none (no result: HP1b binding inh, BAZ2B inh, JMJD2A Tudor)
CCOC(=O)c1sc(=S)n(-c2cc(F)ccc2F)c1N	Sfp PPTase inh 56µM, JMJD2A Tudor inconclusive
Cn1c(SC2CCCCC2=O)nnc1-c1ccncc1 (centres undefined)	none
Nc1nnc(SCC(=O)Nc2ccc(S(=O)(=O)N3CCOCC3)cc2)s1	G9a block inconclusive
CCN1CCN(c2ccc(S(=O)(=O)N3CCCCC3)cc2NC(=O)c2ccc(F)cc2)CC1	G9a block 10µM, JMJD2A Tudor inconclusive
CN(C(=O)c1ccccc1F)C(c1ccccc1)c1ccccc1	none
Cc1ccc(S(=O)(=O)NC(C)C(=O)Nc2ccc3c(c2)OCO3)cc1 (centres undefined)	G9a block 50µM
O=C(Cc1sc(-c2ccccc2)nc1-c1ccccc1)Nc1ccccc1	none
O=C(N/N=C/c1ccc2c(c1)OCO2)c1sc2cccc(Cl)c2c1Cl	none
COc1ccc(S(=O)(=O)N(CCC#N)Cc2ccco2)cc1OC	G9a block inconclusive
COCCn1c(SCC(=O)c2ccc(F)cc2)nnc1C(C)C	Sfp PPTase inh 56µM, G9a block inconclusive, JMJD2A Tudor 45µM
Cc1ccc(-c2cc(C(=O)NCCN3CCOCC3)c3ccccc3n2)o1	G9a block 28µM
COc1ccc(N2CSC3=C(C#N)C(c4ccc(OC)c(OC)c4)CC(=O)N3C2)c(OC)c1 (centres undefined)	Sfp PPTase inh 3.16µM, HP1b binding inh inconclusive, BAZ2B inh inconclusive, G9a block 2.51µM, JMJD2A Tudor 20µM
Cc1ccc(NC(=O)c2ccc3c(c2)NC(=O)CS3)nc1	HP1b binding inh inconclusive, G9a block 10µM (no result: Sfp PPTase inh)
O=C(O)Cc1c(C(=O)O)[nH]c2ccc(C(=O)O)cc12	BAZ2B inh inconclusive, G9a block 50.1µM
CCOC(=O)C1=C(O)/C(=C\c2ccc(O)c(OCC)c2)N=C1C	G9a block inconclusive
Cc1[nH]n2c(=O)cc(-c3ccc([N+](=O)[O-])cc3)nc2c1-c1ccccc1	JMJD2A Tudor 50µM (no result: Sfp PPTase inh, BAZ2B inh, G9a block)
COc1ccc2ccccc2c1CN(C)Cc1ccccc1	BAZ2B inh inconclusive, JMJD2A Tudor 28µM
O=C(CCN1C(=O)/C(=C/c2ccc(F)cc2)SC1=S)NC1C=CS(=O)(=O)C1 (centres undefined)	none
CC1Sc2ccc(S(=O)(=O)CCC(=O)NCc3ccc(Cl)cc3)cc2NC1=O (centres undefined)	none (no result: G9a block)
Cc1cc(C)c2ccc(=S)[nH]c2n1	Sfp PPTase inh inconclusive, G9a block 8.9µM
CCc1ccc(C(=O)CSc2nc3cc(S(=O)(=O)N4CCOCC4)ccc3n2CC)cc1	Sfp PPTase inh inconclusive, HP1b binding inh inconclusive, G9a block 45µM
COc1ccc(CCN(C)CCc2ccc(OC)c(OC)c2)cc1OC	G9a block 16µM (no result: BAZ2B inh)
Nc1cnn(Cc2ccccc2F)c1	HP1b binding inh inconclusive, BAZ2B inh 39.8µM, G9a block inconclusive, JMJD2A Tudor 50.1µM

Compound activity as filed in PubChem BioAssay.
